About 83,000 compounds went through this panel and 20% of them were active in at least one assay; those are over-represented in the sample as a whole.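 Values shown are percent growth following 48 h exposure of cells in 96-well plates to a single concentration of compound; below 10 was considered active.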 A number with no mark means an inactive call. The source made the active and inactive calls.
How the values were obtained:
Experiment in all cases: NCI-60 one-dose screen, 48 h (100 = growth as untreated, 0 = no growth, -100 = all killed)
Settings in all cases: 10 µM unless noted
DU-145 prostate = system: DU-145 prostate
K-562 leukemia = system: K-562 leukemia
MALME-3M melanoma = system: MALME-3M melanoma
MDA-MB-231 breast = system: MDA-MB-231 breast
RXF 393 renal = system: RXF 393 renal
SF-268 CNS = system: SF-268 CNS
SF-295 CNS = system: SF-295 CNS
SF-539 CNS = system: SF-539 CNS
M14 melanoma = system: M14 melanoma
HCT-15 colon = system: HCT-15 colon
HT29 colon = system: HT29 colon
SNB-75 CNS = system: SNB-75 CNS
SNB-19 CNS = system: SNB-19 CNS
U251 CNS = system: U251 CNS
PC-3 prostate = system: PC-3 prostate
SK-MEL-5 melanoma = system: SK-MEL-5 melanoma
UACC-62 melanoma = system: UACC-62 melanoma
LOX IMVI melanoma = system: LOX IMVI melanoma
SK-MEL-28 melanoma = system: SK-MEL-28 melanoma

| Compound | growth (DU-145 prostate) | growth (K-562 leukemia) | growth (MALME-3M melanoma) | growth (MDA-MB-231 breast) | growth (RXF 393 renal) | growth (SF-268 CNS) | growth (SF-295 CNS) | growth (SF-539 CNS) | growth (M14 melanoma) | growth (HCT-15 colon) | growth (HT29 colon) | growth (SNB-75 CNS) | growth (SNB-19 CNS) | growth (U251 CNS) | growth (PC-3 prostate) | growth (SK-MEL-5 melanoma) | growth (UACC-62 melanoma) | growth (LOX IMVI melanoma) | growth (SK-MEL-28 melanoma) |
| --- | --- | --- | --- | --- | --- | --- | --- | --- | --- | --- | --- | --- | --- | --- | --- | --- | --- | --- | --- |
| CCNc1nc(N2CC(=O)Nc3cc(OC)ccc32)c2ccccc2n1 | -1.09% (active) | 6.9% (active) | 51% | 12.7% | 33.7% | 14.8% | -5.23% (active) | -4.78% (active) | 7.3% (active) | 6.11% (active) | 0.723% (active) | 24.7% | 19.2% | 8.29% (active) | 6.21% (active) | -81.6% (active) | 9.13% (active) | 20.5% | 45% |
| COc1ccc2c(c1)NC(=O)CN2c1nc(NC2CC2)nc2ccccc12 | 0.326% (active) | 8.2% (active) | 70.3% | 14.9% | 39.2% | 21.9% | 0.0109% (active) | -15% (active) | 6.86% (active) | 10.5% | 3.45% (active) | 31.4% | 29.9% | 11.8% | 4.75% (active) | -55.3% (active) | 26.1% | 34.9% | 54.7% |
| O=C1CCCCN1CCCCC#Cc1ccccc1C#Cc1ccc([N+](=O)[O-])cc1 | 71.1% | 33.9% | 55.7% | 59.3% | 23.5% | 40.3% | 75.9% | 37.6% | 59.5% | 17.4% | 28.4% | 66.1% | 70.2% | 28% | 31.9% | 3.34% (active) | 25.8% | 6.11% (active) | 46.1% |
| CC/C=C\C/C=C\C[C@H]1C/C=C2/C(=O)C=C[C@H]2C/C=C\CCC(=O)O1 | 12.7% | 1.48% (active) | 12.4% | 3.22% (active) | -48% (active) | 12.7% | 6.87% (active) | 13% | -3.62% (active) | -14.6% (active) | -16.5% (active) | 62% | 40.6% | 2.71% (active) | -18.9% (active) | -58.4% (active) | -43.6% (active) | -68.4% (active) | -1.61% (active) |
| O=C(O)C(=Cc1c2ccccc2cc2ccccc12)C(=O)O | 118% | 100% | 97.9% | 103% | 115% | 108% | 100% | 97.3% | 100% | 106% | 105% | 104% | 101% | 101% | 97.2% | 104% | 93.5% | 86.8% | 114% |
| CC/C=C\C/C=C\C[C@H](O)C/C=C1/C(=O)C=C[C@H]1C/C=C\CCC(=O)OC | 46% [8.25 µM] | 5.45% [8.25 µM] (active) | 41.6% [8.25 µM] | 21% [8.25 µM] | 21.3% [8.25 µM] | 20.6% [8.25 µM] | 82.4% [8.25 µM] | 17% [8.25 µM] | 12.7% [8.25 µM] | -13.3% [8.25 µM] (active) | 2.84% [8.25 µM] (active) | 75.2% [8.25 µM] | 62.4% [8.25 µM] | 15% [8.25 µM] | 20.1% [8.25 µM] | 24.5% [8.25 µM] | 4.47% [8.25 µM] (active) | -71.8% [8.25 µM] (active) | 22.5% [8.25 µM] |
| Cc1ccccc1C(=O)c1ccccc1C(=O)O | 110% | 106% | 109% | 115% | 118% | 106% | 109% | 105% | 96.3% | 107% | 111% | 84.8% | 111% | 104% | 96.8% | 104% | 104% | 95.9% | 109% |
| COc1cc(-n2nc(C(=O)Nc3ccc(C(=O)O)cc3)nc2-c2ccccc2)cc(OC)c1OC | 70.6% | 100% | 94.2% | 99% | 106% | 92% | 103% | 106% | 100% | 89.3% | 103% | 94.1% | 91.9% | 102% | 71.3% | 107% | 95.1% | 101% | 115% |
| COc1ccccc1OCC(=O)Nc1sc2c(c1C(N)=O)CCC2 | 58.4% | 52.5% | 91.9% | 92.1% | 48.1% | 43.7% | 15.2% | 59.6% | 66.4% | 83.1% | 74.1% | 86.8% | 70.4% | 60.9% | 88.1% | 70% | 49.7% | 50.5% | 101% |
| CC(Cc1nnc(SCC(=O)Nc2ccc(I)cc2)n1N)c1ccccc1 (centres undefined) | 94.5% | 87.1% | 108% | 81.8% | 53.7% | 102% | 127% | 94.3% | 95.3% | 103% | 111% | 260% | 96.6% | 92.7% | 90.2% | 94.3% | 66.8% | 83.7% | 133% |
| Cc1cnc(NC(=O)C(Cc2ccccc2)NC(=O)c2ccccc2)s1 (centres undefined) | 85.5% | 29.7% | 54% | 77.9% | 50.2% | 96.9% | 65.9% | 87% | 52% | 79.9% | 55% | 83.6% | 93.3% | 92.2% | 70.7% | 25.5% | 62.2% | 55.9% | 88.9% |
| O=C(CNC(=O)c1cccc2ccccc12)Nc1ccccc1Oc1ccccc1 | 3.85% (active) | 7.84% (active) | 71.8% | 15% | 31.1% | 18.1% | 13.6% | 1.63% (active) | 17.2% | 8.09% (active) | 1.97% (active) | 38.9% | 33.8% | 11.5% | 2.31% (active) | -33.1% (active) | 21.3% | 15.5% | 57.8% |
| COC(=O)c1ccc(C)cc1 | 103% | 102% | 108% | 107% | 106% | 97.9% | 102% | 103% | 116% | 105% | 98.6% | 89.2% | 115% | 94.9% | 97.5% | 103% | 106% | 99.5% | 113% |
| CC(Br)C(O)c1cc2c(cc1Br)OCO2 (centres undefined) | 109% | 101% | 109% | 111% | 104% | 104% | 110% | 105% | 96% | 102% | 114% | 88% | 112% | 102% | 98.6% | 102% | 98.9% | 93.2% | 108% |
| CC(Br)C(Br)c1cc2c(cc1Br)OCO2 (centres undefined) | 108% | 112% | 100% | 110% | 104% | 99.6% | 98.5% | 91.1% | 94.3% | 101% | 96% | 78.2% | 111% | 93.1% | 79.2% | 104% | 108% | 96.2% | 105% |
| CCCCOc1nc2c(C)cccc2cc1C1CNC(=O)c2ccccc2N1 (centres undefined) | 86% | 19% | 86.1% | 65.3% | 78.3% | 66.9% | 52.5% | 68.3% | 54.7% | 43.4% | 61.4% | 56.6% | 47% | 63.7% | 40.1% | 43.4% | 29.1% | 60.8% | 66.4% |

— PubChem BioAssay (NCI)
